Several values for one entry are separate records, joined by “and”; a condition that tells them apart may be missing. Equal entries are not always repeated. Out of some 5,500 compounds screened, about 2,000 (36%) were called active. Another 18% or so got no clear call; they are omitted. Cut-off read from the data, not from the text of the source: active = normalized growth mostly below about 0.91 (no sharp cut-off); inconclusive = no clear call, values can overlap the other calls; inactive = mostly above about 0.92. The list shows a part of the results.
Test: chemical genetic growth profiling, strain panel (AID 1159580);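 note: tested at 20 µM; growth read once vehicle control cultures reached saturation at 30 °C; 1 = growth at the plate median or of vehicle wells; lower values mean less growth of the strain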
Details: S. cerevisiae deletion strains, growth OD
[1] = locus YAR019C, strain CDC15, hits give low values
[2] = locus YBL105C, strain PKC1, hits give low values
[3] = locus YBR135W, strain CKS1, hits give low values
[4] = locus YBR136W, strain MEC1, hits give low values
[5] = locus YBR160W, strain CDC28, hits give low values
[6] = locus YDL017W, strain CDC7, hits give low values
[7] = locus YDL028C, strain MPS1, hits give low values
[8] = locus YDL101C, strain DUN1, hits give low values
[9] = locus YDL108W, strain KIN28, hits give low values
[10] = locus YDL132W, strain cdc53, hits give low values
[11] = locus YDL214C, strain PRR2, hits give low values
[12] = locus YDR052C, strain DBF4, hits give low values
[13] = locus YDR054C, strain cdc34, hits give low values
[14] = locus YDR226W, strain ADK1, hits give low values
[15] = locus YDR477W, strain SNF1, hits give low values
[16] = locus YER123W, strain YCK3, hits give low values
[17] = locus YER133W, strain GLC7, hits give low values
[18] = locus YFL009W, strain cdc4, hits give low values
[19] = locus YFL029C, strain CAK1, hits give low values
[20] = locus YFR003C, strain YPI1, hits give low values
[21] = locus YFR019W, strain FAB1, hits give low values
[22] = locus YFR028C, strain CDC14, hits give low values
[23] = locus YGR040W, strain KSS1, hits give low values
[24] = locus YGR052W, strain FMP48, hits give low values
[25] = locus YGR092W, strain DBF2, hits give low values
[26] = locus YHR030C, strain SLT2, hits give low values
[27] = locus YHR079C, strain IRE1, hits give low values
[28] = locus YHR082C, strain KSP1, hits give low values
[29] = locus YHR205W, strain SCH9, hits give low values
[30] = locus YIL147C, strain SLN1, hits give low values
[31] = locus YJL095W, strain BCK1, hits give low values
[32] = locus YJL128C, strain PBS2, hits give low values
[33] = locus YJL157C, strain FAR1, hits give low values
[34] = locus YJR016C, strain ILV3, hits give low values
[35] = locus YJR066W, strain TOR1 (second series), hits give low values
[36] = locus YJR066W, strain TOR1, hits give low values
[37] = locus YKL048C, strain ELM1, hits give low values
[38] = locus YKL067W, strain YNK1, hits give low values
[39] = locus YKL101W, strain HSL1, hits give low values
[40] = locus YKL193C, strain SDS22, hits give low values
[41] = locus YKL203C, strain TOR2, hits give low values
[42] = locus YLR113W, strain HOG1, hits give low values
[43] = locus YLR133W, strain CKI1, hits give low values
[44] = locus YLR403W, strain SFP1, hits give low values
[45] = locus YML070W, strain DAK1, hits give low values
[46] = locus YMR001C, strain CDC5, hits give low values
[47] = locus YMR205C, strain PFK2 (second series), hits give low values
[48] = locus YMR277W, strain FCP1, hits give low values
[49] = locus YNL006W, strain LST8, hits give low values
[50] = locus YNL020C, strain ARK1, hits give low values
[51] = locus YNL161W, strain CBK1, hits give low values
[52] = locus YNL183C, strain NPR1, hits give low values
[53] = locus YNL207W, strain RIO2, hits give low values
[54] = locus YNL222W, strain SSU72, hits give low values
[55] = locus YNL307C, strain MCK1 (second series), hits give low values
[56] = locus YOL078W, strain AVO1, hits give low values
[57] = locus YOL136C, strain PFK27, hits give low values
[58] = locus YOR061W, strain CKA2, hits give low values
[59] = locus YOR119C, strain RIO1, hits give low values
[60] = locus YOR231W, strain MKK1, hits give low values
[61] = locus YOR329C, strain SCD5, hits give low values
[62] = locus YPL031C, strain PHO85, hits give low values
[63] = locus YPL153C, strain RAD53, hits give low values
[64] = locus YPL209C, strain IPL1, hits give low values
[65] = locus YPL256C, strain CLN2, hits give low values
[66] = locus YPR025C, strain CCL1, hits give low values
[67] = locus YPR106W, strain ISR1, hits give low values
[68] = locus YPR111W, strain DBF20, hits give low values
[69] = strain NNK1, hits give low values
[70] = strain TSCII, hits give low values

Measured: normalized growth

Oc1ccc(N=Nc2ccccn2)c(O)c1
active: [1] 0.0954 | [2] 0.0926 | [3] 0.0984 | [4] 0.0929 | [5] 0.0967 | [6] 0.0946 | [7] 0.0969 | [8] 0.103 | [9] 0.0995 | [10] 0.0971 | [11] 0.0962 | [12] 0.0928 | [13] 0.0989 | [14] 0.0953 | [15] 0.102 | [16] 0.108 | [17] 0.103 | [18] 0.0975 | [19] 0.0955 | [20] 0.0966 | [21] 0.0923 | [22] 0.0968 | [23] 0.0983 | [24] 0.121 | [25] 0.0944 | [26] 0.116 | [27] 0.12 | [28] 0.125 | [29] 0.00344 | [30] 0.0967 | [31] 0.104 | [32] 0.102 | [33] 0.0922 | [34] 0.0883 | [35] 0.0985 | [36] 0.114 | [37] 0.113 | [38] 0.101 | [39] 0.0988 | [40] 0.0969 | [41] 0.102 | [42] 0.153 | [43] 0.0924 | [44] 0.00522 | [45] 0.103 | [46] 0.095 | [47] 0.0981 | [48] 0.0981 | [49] 0.1 | [50] 0.0963 | [51] 0.0956 | [52] 0.123 | [53] 0.0923 | [54] 0.0956 | [55] 0.0988 | [56] 0.0959 | [57] 0.0997 | [58] 0.097 | [59] 0.108 | [60] 0.118 | [61] 0.0939 | [62] 0.101 | [63] 0.1 | locus YPL204W, strain HRR25, hits give low values 0.102 | [64] 0.0941 | [65] 0.155 | [66] 0.0983 | [67] 0.0922 | [68] 0.103 | [69] 0.0965 | [70] 0.0967

COc1cc(CC/C(C)=N/O)ccc1OCc1ccc(Cl)cc1Cl
active: locus YAL013W, strain DEP1, hits give low values 0.908 | locus YGR078C, strain PAC10, hits give low values 0.92 | [26] 0.242 and 0.801 | locus YJR043C, strain POL32, hits give low values 0.91 | locus YJR075W, strain HOC1, hits give low values 0.879 | locus YKL190W, strain CNB1, hits give low values 0.762 | locus YLR039C, strain RIC1, hits give low values 0.694 | locus YLR085C, strain ARP6, hits give low values 0.307 | locus YLR262C, strain YPT6, hits give low values 0.803 | locus YML094W, strain GIM5, hits give low values 0.865 | locus YNL298W, strain CLA4 (second series), hits give low values 0.784 | locus YNR030W, strain Alg12, hits give low values 0.803 | locus YOL006C, strain TOP1, hits give low values 0.579 | locus YPL055C, strain LGE1, hits give low values 0.727 | locus YPL241C, strain CIN2, hits give low values 0.822 | [65] 0.863 | locus YPR135W, strain CTF4, hits give low values 0.388
inactive: [1] 0.977 | [2] 0.972 | [3] 0.978 | [4] 0.977 | [5] 0.981 | locus YBR229C, strain ROT2, hits give low values 0.934 | locus YCL061C, strain MRC1, hits give low values 0.931 | [6] 0.979 | [7] 0.978 | [8] 0.992 and 0.922 | [9] 0.978 | [10] 0.982 | locus YDL134C, strain PPH21, hits give low values 0.925 | [11] 0.944 | [12] 0.989 | [13] 0.998 | locus YDR150W, strain NUM1, hits give low values 0.911 | [14] 1 | [15] 0.952 | locus YEL061C, strain CIN8, hits give low values 0.929 | [16] 0.939 | [17] 0.937 | [18] 0.968 | [19] 0.98 | [20] 0.976 | [21] 0.953 | [22] 0.984 | [23] 0.948 | [24] 0.973 | [25] 0.952 | [27] 0.885 | [28] 1.02 | locus YHR087W, strain rtc3, hits give low values 0.935 | [29] 0.939 | [30] 0.982 | [31] 0.938 | [32] 0.932 | [33] 0.918 | [34] 0.978 | [35] 0.913 | [36] 1.01 | [37] 0.986 | [38] 0.942 | [39] 0.949 | [40] 0.979 | [41] 0.972 | locus YLR058C, strain SHM2 (second series), hits give low values 0.976 | [42] 0.881 | [43] 0.944 | [44] 0.942 | [45] 0.936 | [46] 0.971 | [47] 0.965 | locus YMR219W, strain ESC1, hits give low values 0.998 | locus YMR263W, strain SAP30, hits give low values 0.912 | [48] 0.979 | [49] 0.974 | [50] 0.935 | locus YNL153C, strain GIM3, hits give low values 0.94 | [51] 0.976 | [52] 0.978 | [53] 0.979 | [54] 0.98 | [55] 0.932 | locus YNL322C, strain KRE1, hits give low values 0.98 | [56] 0.983 | [57] 0.921 | [58] 0.966 | [59] 1.02 | [60] 0.929 | [61] 0.976 | [62] 0.94 | [63] 0.95 | [64] 0.976 | [66] 0.979 | [67] 0.976 | [68] 0.993 | [69] 0.976 | [70] 0.973
